Data reported in PubChem BioAssay (NCI).
The panel holds about 83,000 compounds, 20% with a hit somewhere; the sample as a whole holds those more often.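 Each cell line was grown in a 96-well plate and treated with one concentration of compound for 48 hours. Values below 10 were considered active.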 The source made the active and inactive calls.

System: HL-60(TB) leukemia
Test: NCI-60 one-dose screen, 48 h (100 = growth as untreated, 0 = no growth, -100 = all killed)
Settings: 10 µM unless noted

Question: C/C=C(/C)C(=O)O[C@@H]1CC(C)(C)CC2C34OC(=O)[C@@]21CC[C@@]3(C)[C@]1(C)CCC2C(C)(C)C(=O)CC[C@]2(C)C1C[C@@H]4Cl (stereo partly specified) was tested. Which growth did it give?
Answer: Its growth is 101% (inactive).

Question: With CC12CC(C#N)CCC1O2 (stereo unspecified) as the molecule, how does the growth read?
Answer: Its growth is 101% (inactive).

Question: Which growth does the source give for O=S(=O)(NCCCNc1nccc(-n2ccc3cccnc32)n1)c1cccc(C(F)(F)F)c1 here?
Answer: Its growth is 109% (inactive).

Question: Which growth does the source give for COc1ccc(-c2nc(N3CCN(C(=O)C4CCCCC4)CC3)c3c4c(sc3n2)CCCC4)cc1 here?
Answer: The growth was 39% (inactive).

Question: CCN(CC)CCCNC(=O)c1ccc(N)cc1O was tested. Which growth did it give?
Answer: Its growth is 82.4% (inactive).

Question: With CC1=C(O)C(=O)CC1 as the molecule, how does the growth read?
Answer: The growth was 112% (inactive).

Question: O=[N+]([O-])c1cc(-c2ccccc2)c(O)c([N+](=O)[O-])c1 was tested. Which growth did it give?
Answer: The growth was 57.1% (inactive).

Question: How did the growth turn out when CCOC(=O)C1=C(C)NC(=O)NC1c1c(Cl)n(CCCl)c2ccccc12 (stereo unspecified) was run?
Answer: Its growth is 117% (inactive).

Question: Which growth does the source give for Nc1c(C(=O)Nc2ccccn2)sc2nc3c(cc12)CCCCC3 here?
Answer: Its growth is -9.45% (active).

Question: How did the growth turn out when C/C=C/C(N)=O was run?
Answer: Its growth is 107% (inactive).

Question: Which growth does the source give for C=CC(=O)Nc1cccc(Oc2nccc(Nc3nnc(C4CC4)s3)n2)c1 here?
Answer: Its growth is 78% (inactive).

Question: How did the growth turn out when O=C(CC(O)c1ccncc1)c1ccccc1 (stereo unspecified) was run?
Answer: The growth was 100% (inactive).

Question: CCOC(=O)C1=C(c2ccccc2)N=C2N(c3ccccc3)N=C(C(C)=O)N2C1c1ccc(Br)cc1 (stereo unspecified) was tested. Which growth did it give?
Answer: Its growth is 96.2% (inactive).

Question: Which growth does the source give for C/C(=C(/c1ccc(O)cc1)c1ccc(Cl)cc1)c1ccccc1 here?
Answer: The growth was -20.7% (active).

Question: N#Cc1c(N)nc(Cl)c(C#N)c1C(=O)c1ccccc1 was tested. Which growth did it give?
Answer: Its growth is 6.29% (active).

Question: Which growth does the source give for O=CN/N=C/c1ccc(Cl)c([N+](=O)[O-])c1 here?
Answer: The growth was 11.1% (inactive).

Question: With O=c1c2cc(F)ccc2sc2c(NCCN3CCCC3)nc3ccccc3c12 as the molecule, how does the growth read?
Answer: Its growth is 91.9% (inactive).

Question: For COc1c(B(O)O)cccc1-c1nc2ccc3[nH]ncc3c2c2c1C1CCC2C1 (stereo unspecified), which growth is on record?
Answer: The growth was 20% (inactive).

Question: How did the growth turn out when N=C1S/C(=C/c2ccc(-c3ccc4c(c3)C(=O)NC4=O)o2)C(=O)N1c1ccc(Br)cc1 was run?
Answer: The growth was 50.5% (inactive).

Question: For COCCCNc1nc(NC(=O)c2cc(OC)cc(OC)c2)cc(-c2cccnc2)n1, which growth is on record?
Answer: The growth was 90.2% (inactive).

Question: How did the growth turn out when CCCCCCCCCCCCCCCC[n+]1cccc(C#N)c1 was run?
Answer: Its growth is 30.4% (inactive).

Question: CC1(C)CC(=O)C2=C(C1)N(c1ccc(F)cc1F)C(N)=C(C#N)C2c1cc(Br)ccc1F (stereo unspecified) was tested. Which growth did it give?
Answer: The growth was 99.4% (inactive).

Question: For CCNc1nc(N2CC(=O)Nc3cc(OC)ccc32)c2ccccc2n1, which growth is on record?
Answer: Its growth is -4.51% (active).

Question: With COc1ccc(/C=C/c2c(C(=O)/C=C/c3ccc(C(F)(F)F)cc3)c(C)nc3ccccc23)cc1 as the molecule, how does the growth read?
Answer: The growth was -21.7% (active).

Question: Clc1ccc2c(c1)NC1(CCSc3ccccc31)n1nccc1-2 (stereo unspecified) was tested. Which growth did it give?
Answer: Its growth is 97.4% (inactive).

Question: With CC[C@]12C=CCN3CC[C@@]4(c5ccc(OC)cc5N(C)[C@H]4[C@@](O)(C(=O)OC)[C@@H]1OC(=O)CCC(=O)N[C@@H](Cc1c[nH]c4ccccc14)C(=O)OC)[C@@H]32 as the molecule, how does the growth read?
Answer: The growth was -5.33% (active).
